Source: PubChem BioAssay (Tox21)
Values joined by “and” are separate entries in the source; they are usually repeats but may differ in a detail not shown here. Equal values may be shown once. Records with an inconclusive call do not appear. Some structures have more than one record in an assay (separate samples or runs), and their calls can disagree. Active and inactive are the calls of the source. The call rests on the fitted dose curve; in most records, active means well fitted cell-killing curve with a large enough effect in the repeat runs; inconclusive means weak or mixed curves, or effect the other way; inactive means flat fitted curve, though single readings scatter.

Assay: Nuclear factor erythroid 2-related factor 2/antioxidant responsive element (Nrf2/ARE) small molecule agonists: qHTS cell viability counter screen in human keratinocytes (AID 1919968); further: nearly all actives have a fitted effect of over 55% in size
Conditions: KeratinoSens HaCaT ARE cells viability, CellTiter-Fluor, 24 h; series mostly up to 92.4 µM; activity change, negative = cytotoxicity: at the top concentration
Description: U.S. Tox21 Program National Center for Advancing Translational Sciences [NCATS] Division of Preclinical Innovation [DPI] U.S. Environmental Protection Agency [EPA] National Institutes of Environmental Health Sciences [NIEHS] National Toxicology Program [NTP] U.S. Food and Drug Administration [FDA] Tox21 Assay Overview: Oxidative stress has been implicated in the pathogenesis of a variety of diseases ranging from cancer to neurodegeneration. The antioxidant response element (ARE) signaling pathway plays an important role in the amelioration of oxidative stress. The KeratinoSens (Givaudan, Switzerland) is an in vitro test method which quantifies luciferase induction as a measure of activation of Keap1-Nrf2-antioxidationt/electrophile response element (ARE) dependant pathway in HaCaT human keratinocytes stably transfected with a selectable plasmid. The KeratinoSens assay is a cell-based assay with a reporter cell line to detect potential skin sensitizers by their ability to induce the Nrf2/ARE-response. The activation of the report gene under culture conditions can be detected by ONE-Glo Luciferase Assay System (Promega, Madison, WI). This cell line has been used to screen the Tox21 10K compound library to identify agonists that induce oxidative stress. The cytotoxicity of the Tox21 compound library against the KS-ARE cell line was tested in parallel by measuring the cell viability using CellTiter- Fluor assay system (Promega, Madison, WI) in the same wells.
Tox21 Assay Protocol Summary: HaCaT derived cell line KeratinoSens were dispensed at 1,500 cells/5uL/well in 1536-well white wall/solid bottom plates using a Multidrop Combi (ThermoFisher Scientific, Waltham, MA) dispenser. After the assay plates were incubated at 37 C/5% CO2 for 5 h, 23 nL of compounds dissolved in DMSO, positive controls or DMSO only was transferred to the assay plate by a pintool workstation (Kalypsys, San Diego, CA). The plates were incubated at 37 C/5% CO2 for 23 h, followed by addition of 1uL/well of CellTiter-Fluor reagent into the assay plates using a Flying Reagent Dispenser (Aurora Discovery, San Diego, CA) for cell viability readout that measures cytotoxicity. After 1 h incubation at 37 C/5% CO2 the fluorescence intensity was measured using a ViewLux (PerkinElmer, Shelton, CT) plate reader.
On the % scale 0 is the no-effect control and ±100 the full control effect; potency means the concentration at half of the fitted maximal effect.

Row | Compound | Potency | activity change, negative = cytotoxicity
1 | CO[Si](CCCOCC1CO1)(OC)OC (stereo not given) | inactive | 
2 | CNC(=O)NC |  | -0.8% (inactive)
3 | OCCOCCN1CCN(C2=Nc3ccccc3Sc3ccccc32)CC1 | inactive | 
4 | CCCSSCCC |  | 2.51% (inactive)
5 | COCCOCCOCCOCCOCCO |  | -0.811% (inactive)
6 | CC[C@H](c1ccc(O)cc1)[C@@H](CC)c1ccc(O)cc1 | 54.5 µM (active) | 
7 | CCCCN(CCCC)CCCCCCN(CCCC)CCCC |  | 1.6% (inactive)
8 | O=Cc1ccc(Cl)c(Cl)c1 |  | 0.809% (inactive)
9 | CC(C)=CCC/C(C)=C/C(=O)O |  | 5.86% (inactive)
10 | Cc1ccc(-c2ccccc2C#N)cc1 |  | -2.3% [at 42.5 µM] (inactive)
11 | CCCCCCCCO[C@@H]1O[C@H](CO)[C@@H](O)[C@H](O)[C@H]1O |  | -2.02% (inactive)
12 | c1ccc(Nc2cccc3ccccc23)cc1 | 61.9 µM (active) | 
13 | Cc1c(N)cccc1C(F)(F)F |  | -4.11% [at 42.5 µM] (inactive)
14 | CC[C@H](C)[C@@H](C(=O)O)n1sc2ccccc2c1=O |  | 1.88% (inactive)
15 | COc1ccc2cc1Oc1cc3c(cc1OC)CC[N+](C)(C)[C@H]3Cc1ccc(cc1)Oc1c(OC)c(OC)cc3c1[C@@H](C2)[N+](C)(C)CC3 |  | 3.45% [at 42.5 µM] (inactive)
16 | CC(=O)N1CCN(c2ccc(O)cc2)CC1 |  | -3.09% [at 42.5 µM] (inactive)
17 | COC(=O)CCCCC(=O)O |  | -0.569% (inactive)
18 | CCOc1ccccc1OCC |  | 1% (inactive)
19 | CCCCOCCOCCOCCO | inactive | 
20 | Cc1ccc(C(C)(C)O)cc1 |  | -5.72% (inactive)

Row | Compound | Potency | activity change, negative = cytotoxicity
21 | NCc1ccccc1Sc1ccccc1CO |  | -2.86% [at 42.5 µM] (inactive)
22 | CCCCCCCCCCCCC(=O)O |  | -2.1% (inactive)
23 | Cc1[nH]cnc1-c1ccc(Cl)cc1 |  | 3.39% [at 42.5 µM] (inactive)
24 | N#C[C@@H]1C[C@@H]2C[C@@H]2N1C(=O)[C@@H](N)C12CC3CC(CC(O)(C3)C1)C2 |  | 1.72% [at 42.5 µM] (inactive)
25 | CC(C)OC(=O)C(O)(CC(=O)O)CC(=O)O |  | 2.68% (inactive)
26 | CCCCCCCCCCCCCCCCBr |  | 3.53% [at 19 µM] (inactive)
27 | Oc1ccc(Sc2ccc(O)cc2)cc1 |  | 1.28% (inactive)
28 | CNC(=O)[C@H]1O[C@@H](n2cnc3c(NCc4cc(Cl)ccc4OCc4cc(C)no4)ncnc32)[C@H](O)[C@@H]1N |  | 0.979% (inactive)
29 | O=C1CCC(=O)N1 |  | 0.0722% (inactive)
30 | CC1CCC(C(C)C)C(O)C1 (stereo not given) | inactive | 
31 | C=CC(=O)NC(C)C |  | 0.812% (inactive)
32 | [Cl][Eu]([Cl])[Cl] |  | 2.83% (inactive)
33 | CSc1ccc2c(c1)N(CCC1CCCCN1C)c1ccccc1S2 (stereo not given) | 24.2 µM (active) and 26.6 µM (active) | 
34 | CC(COCCO)OCCO (stereo not given) |  | -0.638% (inactive)
35 | CN(C1CCCCC1)S(=O)(=O)c1ccccc1N |  | 0.295% (inactive)
36 | CCCCCC/C(C=O)=C\c1ccccc1 | inactive | 
37 | CC(C)(C)c1n[nH]c(=O)n(N)c1=O |  | -6.7% (inactive)
38 | O=C(O)c1ccccc1[N+](=O)[O-] |  | -1.43% (inactive)
39 | NNS(=O)(=O)c1ccc(Oc2ccc(S(=O)(=O)NN)cc2)cc1 |  | 11.6% (inactive)
40 | Nc1ccc(O)cc1 | 71.2 µM (active) and inactive | 
